According to PubChem BioAssay (NCI):
Values joined by “and” are separate entries in the source; they are usually repeats but may differ in a detail not shown here. Equal entries are not always repeated. The panel holds about 83,000 compounds, 20% with a hit somewhere; the sample as a whole holds those more often.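 Percent growth is the endpoint: 0 to 100 indicates growth inhibition (40 means 60% inhibition), 0 means no net growth, and negative values indicate cell death.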 Active and inactive are the calls of the source. How the source made its calls: active means growth percent below 10; inactive means the rest.

Assays:
Assay in all cases: NCI-60 one-dose screen, 48 h (100 = growth as untreated, 0 = no growth, -100 = all killed)
Conditions in all cases: 10 µM unless noted
SR leukemia = system: SR leukemia
RPMI-8226 leukemia = system: RPMI-8226 leukemia
OVCAR-8 ovarian = system: OVCAR-8 ovarian
OVCAR-5 ovarian = system: OVCAR-5 ovarian
OVCAR-4 ovarian = system: OVCAR-4 ovarian
SK-OV-3 ovarian = system: SK-OV-3 ovarian
IGROV1 ovarian = system: IGROV1 ovarian
OVCAR-3 ovarian = system: OVCAR-3 ovarian
HS 578T breast = system: HS 578T breast
NCI/ADR-RES ovarian = system: NCI/ADR-RES ovarian

Measured: growth

COc1ccccc1/C=C1\COc2ccc(O)cc2C1=O
active: RPMI-8226 leukemia 4.74%
inactive: SR leukemia 11.5% | OVCAR-8 ovarian 49.4% | OVCAR-5 ovarian 103% | OVCAR-4 ovarian 81.2% | SK-OV-3 ovarian 99.1% | IGROV1 ovarian 84.7% | OVCAR-3 ovarian 76.2% | HS 578T breast 83.5% | NCI/ADR-RES ovarian 38.1%

CCCCCC#CC1OC23CCCCC2C(C#N)(C(=N)O3)C1(C#N)C#N (centres undefined)
inactive: SR leukemia 87% | RPMI-8226 leukemia 93.3% | OVCAR-8 ovarian 85.8% | OVCAR-5 ovarian 102% | OVCAR-4 ovarian 108% | SK-OV-3 ovarian 111% | IGROV1 ovarian 99.4% | OVCAR-3 ovarian 117% | NCI/ADR-RES ovarian 102%

COC1=CC(=O)C(OC)=C(O)C1=O
inactive: SR leukemia 107% | RPMI-8226 leukemia 110% | OVCAR-8 ovarian 103% | OVCAR-5 ovarian 95.2% | OVCAR-4 ovarian 90.8% | SK-OV-3 ovarian 91% | IGROV1 ovarian 103% | OVCAR-3 ovarian 105% | HS 578T breast 113% | NCI/ADR-RES ovarian 101%

COc1ccccc1/C=C/C(=O)/C=C/c1ccccc1OC
inactive: OVCAR-4 ovarian 20.6% and 13%
-0.48% (active) and 50.4% (inactive): HS 578T breast
active: RPMI-8226 leukemia 7.24% and 1.3% | OVCAR-5 ovarian -15.7% and -6.94% | IGROV1 ovarian -53.8% and -46.1% | OVCAR-3 ovarian -29.1% and -36.7%
-2.31% (active) and 18.6% (inactive): NCI/ADR-RES ovarian
16.2% (inactive) and 7.78% (active): SR leukemia
5.47% (active) and 14.6% (inactive): SK-OV-3 ovarian
-25.9% (active) and 16.5% (inactive): OVCAR-8 ovarian

BrC1=C(Br)C(Br)(Br)C(Br)=C1Br
active: SR leukemia 9.34%
inactive: RPMI-8226 leukemia 20.8% | OVCAR-8 ovarian 62.8% | OVCAR-5 ovarian 97.2% | OVCAR-4 ovarian 104% | SK-OV-3 ovarian 108% | IGROV1 ovarian 98.3% | OVCAR-3 ovarian 104% | NCI/ADR-RES ovarian 75.2%

CC[C@H](C)[C@H](NC(=O)[C@@H](N)CCC(N)=O)C(=O)N[C@@H](Cc1ccc(O)cc1)C(=O)N[C@@H](CCCCN)C(=O)N[C@@H](CCCCN)C(=O)N[C@@H](Cc1ccc(O)cc1)C(=O)N[C@@H](CCCNC(=N)N)C(=O)N[C@H](C(=O)N[C@@H](Cc1c[nH]c2ccccc12)C(=O)N[C@@H](Cc1ccc(O)cc1)C(=O)N[C@@H](CCCNC(=N)N)C(=O)N[C@@H](CCCCN)C(=O)N[C@@H](C)C(=O)N[C@@H](Cc1c[nH]c2ccccc12)C(=O)N[C@@H](CCCCN)C(=O)N[C@H](C(=O)N[C@@H](CC(C)C)C(=O)NCC(=O)N[C@@H](CCCCN)C(=O)N[C@H](C(N)=O)C(C)C)C(C)C)[C@@H](C)O
inactive: SR leukemia 37.8% | RPMI-8226 leukemia 17.9% | OVCAR-8 ovarian 13% | OVCAR-5 ovarian 56.6% | OVCAR-4 ovarian 73.5% | SK-OV-3 ovarian 42.8%
active: IGROV1 ovarian -33.4% | OVCAR-3 ovarian -1.52% | NCI/ADR-RES ovarian -2.5%

O=C(CCl)n1nnnc1Cc1ccccc1
inactive: SR leukemia 93.5% | RPMI-8226 leukemia 96.3% | OVCAR-8 ovarian 91.1% | OVCAR-5 ovarian 95.9% | OVCAR-4 ovarian 105% | SK-OV-3 ovarian 93.6% | IGROV1 ovarian 107% | OVCAR-3 ovarian 112% | NCI/ADR-RES ovarian 101%

Cc1ccc2nc3ccccc3c(NCc3ccc(Cl)cc3)c2c1
inactive: OVCAR-8 ovarian 52.4% | OVCAR-5 ovarian 50.7% | OVCAR-4 ovarian 37.5% | SK-OV-3 ovarian 75.2% | IGROV1 ovarian 27.1% | OVCAR-3 ovarian 70.9% | NCI/ADR-RES ovarian 42%
active: SR leukemia -9.22% | RPMI-8226 leukemia -28.5%

O=C1C=CC(=O)N1c1ccc2ccccc2c1
inactive: SR leukemia 40.7% and 63.4% | RPMI-8226 leukemia 105% and 81.3% | OVCAR-8 ovarian 103% and 101% | OVCAR-5 ovarian 96.6% and 97.9% | OVCAR-4 ovarian 93.7% | SK-OV-3 ovarian 107% and 99.7% | IGROV1 ovarian 101% and 105% | OVCAR-3 ovarian 69.7% and 93.9% | HS 578T breast 93.6% and 103% | NCI/ADR-RES ovarian 99.7% and 104%

Cc1nc(Nc2ncc(C(=O)Nc3c(C)cccc3Cl)s2)cc(N2CCN(CCO)CC2)n1
active: SK-OV-3 ovarian -7.55% and -25.8% | IGROV1 ovarian -16.4% and -37% | HS 578T breast -8.57%
inactive: SR leukemia 40.4% and 14.7% | RPMI-8226 leukemia 92.8% and 61.1% | OVCAR-5 ovarian 23.7% and 10.2% | OVCAR-4 ovarian 52.8% and 44.8% | OVCAR-3 ovarian 37.3% and 20.4% | NCI/ADR-RES ovarian 45.8% and 23.7%
24.2% (inactive) and -24.8% (active): OVCAR-8 ovarian

O=C1CCc2c(sc3[nH]c(=S)n(Cc4ccc(Cl)cc4)c(=O)c23)C1
active: RPMI-8226 leukemia -25.5% | OVCAR-8 ovarian 7.83% | SK-OV-3 ovarian -10.1% | OVCAR-3 ovarian 6.66% | NCI/ADR-RES ovarian -0.97%
inactive: SR leukemia 17.9% | OVCAR-5 ovarian 11.7% | OVCAR-4 ovarian 12.4% | IGROV1 ovarian 23.3%

CCCCSc1ccc2nc(-c3ccc(OCCCN=C(N)N)cc3)cn2c1
active: RPMI-8226 leukemia -27.2%
inactive: SR leukemia 85.8% | OVCAR-8 ovarian 90.9% | OVCAR-5 ovarian 73% | OVCAR-4 ovarian 96.8% | SK-OV-3 ovarian 111% | IGROV1 ovarian 52.3% | OVCAR-3 ovarian 30.8% | NCI/ADR-RES ovarian 104%

COc1ccc(-c2cc(-c3cc(OC)c(OC)c(OC)c3)c(C#N)c(=O)n2CCCCC(=O)O)cc1
inactive: SR leukemia 72.6% | RPMI-8226 leukemia 84.3% | OVCAR-8 ovarian 92.4% | OVCAR-5 ovarian 105% | OVCAR-4 ovarian 91.5% | SK-OV-3 ovarian 125% | IGROV1 ovarian 104% | OVCAR-3 ovarian 99.6% | HS 578T breast 87.7% | NCI/ADR-RES ovarian 102%

Nc1c(C(=O)Nc2ccncc2)sc2nc3c(cc12)CCCCCCCC3
active: SR leukemia -27.5% | RPMI-8226 leukemia -49% | OVCAR-8 ovarian -90.6% | OVCAR-5 ovarian -75.8% | OVCAR-4 ovarian -84.6% | SK-OV-3 ovarian -92.1% | IGROV1 ovarian -73.7% | OVCAR-3 ovarian -81.8% | HS 578T breast -37.1% | NCI/ADR-RES ovarian -64.8%

CN1CCN(Cc2ccc(NC(=O)c3nc4ccc5[nH]ncc5c4c4c3CCCC4)cc2C(F)(F)F)CC1
active: SR leukemia -49.8% | RPMI-8226 leukemia -36.2% | OVCAR-8 ovarian -73.8% | OVCAR-4 ovarian -39.7% | IGROV1 ovarian -65.5% | OVCAR-3 ovarian -80.3% | NCI/ADR-RES ovarian -35.3%
inactive: OVCAR-5 ovarian 37.1% | SK-OV-3 ovarian 37%

OCCN1CCN(c2cc(-c3cccc(OC(F)(F)F)c3)nc3ccc(N4CCCC4)cc23)CC1
inactive: RPMI-8226 leukemia 43.1% | OVCAR-8 ovarian 54.3% | OVCAR-5 ovarian 69.4% | OVCAR-4 ovarian 54.9% | SK-OV-3 ovarian 74.5% | IGROV1 ovarian 36.9% | OVCAR-3 ovarian 46.7% | NCI/ADR-RES ovarian 48.5%
active: SR leukemia 3.39%

FC(F)(F)Sc1ccc(/C=C/c2cc(/C=C/c3ccc(SC(F)(F)F)cc3)n(-c3ccccc3)n2)cc1
inactive: SR leukemia 91.4% | RPMI-8226 leukemia 93.9% | OVCAR-8 ovarian 95.1% | OVCAR-5 ovarian 110% | OVCAR-4 ovarian 92.3% | SK-OV-3 ovarian 88.1% | IGROV1 ovarian 99.9% | OVCAR-3 ovarian 95.5% | HS 578T breast 98.8% | NCI/ADR-RES ovarian 98.5%

Cc1[nH]c(C(=O)Nc2nc3ccc(NC(=O)CCN)cc3s2)c(Cl)c1Cl
inactive: RPMI-8226 leukemia 78.4% | OVCAR-8 ovarian 56.1% | OVCAR-5 ovarian 92.5% | OVCAR-4 ovarian 44.8% | SK-OV-3 ovarian 107% | IGROV1 ovarian 68.4% | OVCAR-3 ovarian 77.3% | NCI/ADR-RES ovarian 58.4%
active: SR leukemia 6.56%

COCCn1cc(-c2nc(-c3cn(CCOC)c4ncccc34)cs2)c2ccccc21
inactive: SR leukemia 102% | RPMI-8226 leukemia 45.2% | OVCAR-8 ovarian 97.7% | OVCAR-5 ovarian 46% | OVCAR-4 ovarian 23.1% | SK-OV-3 ovarian 63.3% | IGROV1 ovarian 36.7% | OVCAR-3 ovarian 17.2% | NCI/ADR-RES ovarian 95.2%

C[C@@H]1CC[C@@H]2[C@@H]1[C@H](OC(=O)/C=C/c1ccccc1)[C@]1(c3ccccc3)C[C@@H](NC(=O)CO)[C@@]2(C)O1
inactive: SR leukemia 90.4% | RPMI-8226 leukemia 92.2% | OVCAR-8 ovarian 93.9% | OVCAR-5 ovarian 98.5% | OVCAR-4 ovarian 97.2% | SK-OV-3 ovarian 90.4% | IGROV1 ovarian 102% | OVCAR-3 ovarian 108% | NCI/ADR-RES ovarian 93%

C=C(c1ccc(C(=O)O)cc1)c1cc2c(cc1C)C(C)(C)CCC2(C)C
inactive: SR leukemia 46.1% and 84.9% | OVCAR-8 ovarian 77% and 80.6% | OVCAR-5 ovarian 91% and 79.7% | OVCAR-4 ovarian 95.4% and 86.9% | SK-OV-3 ovarian 88.7% and 77.8% | OVCAR-3 ovarian 88.8% and 82.6% | HS 578T breast 126% and 68.1% | NCI/ADR-RES ovarian 71.9% and 72.9%
2.66% (active) and 61% (inactive): RPMI-8226 leukemia

COc1ccc(/C=C/C(=O)c2cc3c(N)c(C(=O)Nc4ccccc4)sc3nc2C)cc1
inactive: SR leukemia 23.4% | OVCAR-5 ovarian 39.3% | OVCAR-4 ovarian 49.3% | SK-OV-3 ovarian 33% | HS 578T breast 14.6%
active: RPMI-8226 leukemia -13.3% | OVCAR-8 ovarian 3.29% | OVCAR-3 ovarian -16.6% | NCI/ADR-RES ovarian 2.9%

O=C(CC1(O)C(=O)Nc2ccc(Br)cc21)c1ccc(Cl)cc1 (centres undefined)
inactive: SR leukemia 103% | RPMI-8226 leukemia 96.7% | OVCAR-8 ovarian 96.6% | OVCAR-5 ovarian 124% | OVCAR-4 ovarian 97% | SK-OV-3 ovarian 88.3% | OVCAR-3 ovarian 102% | HS 578T breast 91.7% | NCI/ADR-RES ovarian 104%

Cn1ccnc1CN1CCSC(C(=O)Nc2ccccc2)C1 (centres undefined)
inactive: SR leukemia 96.8% | RPMI-8226 leukemia 88.5% | OVCAR-8 ovarian 95.5% | OVCAR-5 ovarian 83.1% | OVCAR-4 ovarian 90.7% | SK-OV-3 ovarian 98.7% | OVCAR-3 ovarian 102% | HS 578T breast 95.9% | NCI/ADR-RES ovarian 92.7%
